# The panel holds about 83,000 compounds, 20% with a hit somewhere; the sample as a whole holds those more often.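 Results are percent growth after 48 hours of single-concentration exposure. 100 means growth as in untreated cells, lower positive values show inhibition; negative values down to -100 show cell death.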 Values without a mark were called inactive. The source made the active and inactive calls. The calls were made as follows: active = growth percent below 10; inactive = the rest.
# How the values were obtained:
# Assay in all cases: NCI-60 one-dose screen, 48 h (100 = growth as untreated, 0 = no growth, -100 = all killed)
# Details in all cases: 10 µM unless noted
# NCI-H23 lung = system: NCI-H23 lung
# NCI-H226 lung = system: NCI-H226 lung
# NCI-H322M lung = system: NCI-H322M lung
# HOP-62 NSCLC = system: HOP-62 NSCLC
# NCI-H460 lung = system: NCI-H460 lung
# HOP-92 NSCLC = system: HOP-92 NSCLC
# NCI-H522 lung = system: NCI-H522 lung
# A549/ATCC NSCLC = system: A549/ATCC NSCLC
# 786-0 renal = system: 786-0 renal
# COLO 205 colon = system: COLO 205 colon
Structure (SMILES),growth (NCI-H23 lung),growth (NCI-H226 lung),growth (NCI-H322M lung),growth (HOP-62 NSCLC),growth (NCI-H460 lung),growth (HOP-92 NSCLC),growth (NCI-H522 lung),growth (A549/ATCC NSCLC),growth (786-0 renal),growth (COLO 205 colon)
COC(=O)[C@]12CC[C@@H](C)[C@H](C)[C@@H]1C1=CC[C@@H]3[C@@]4(C)C(C#N)=CC(C)=C4CC[C@@]3(C)[C@]1(C)CC2,78.2%,82.7%,108%,113%,89.3%,91.7%,78.1%,92.2%,93%,86.1%
Cc1cc(C(=O)Nc2cc(Oc3ccc4nc(NC(=O)C5CC5)cn4n3)ccc2C)n(C)n1,24.7%,43.3%,15.8%,14.4%,18.9%,-25.6% (active),14.1%,11%,51.9%,-27.2% (active)
CO[C@H]1C[C@@H]2CC[C@@H](C)[C@@](O)(O2)C(=O)C(=O)N2CCCC[C@H]2C(=O)O[C@H]([C@H](C)C[C@@H]2CC[C@@H](OCCO)[C@H](OC)C2)CC(=O)[C@H](C)/C=C(\C)[C@@H](O)[C@H](OC)C(=O)[C@H](C)C[C@H](C)\C=C/C=C/C=C/1C,54.9%,48.7%,44.9%,41.2%,43.2%,45.7%,48.7%,44.6%,52.6%,55.8%
CN(C)C1CCN(C(=O)c2ccc(NC(=O)Nc3ccc(-c4nc(N5CCOCC5)nc(N5CCOCC5)n4)cc3)cc2)CC1,8.52% [2.5 µM] (active),-18.2% [2.5 µM] (active),-30.3% [2.5 µM] (active),-21.5% [2.5 µM] (active),6.4% [2.5 µM] (active),-32% [2.5 µM] (active),8.88% [2.5 µM] (active),-25.2% [2.5 µM] (active),-10.7% [2.5 µM] (active),-31.4% [2.5 µM] (active)
CCOC(=O)Sc1ncnc2nc[nH]c12,64.8%,37.4%,40.4%,17.2%,71.8%,12.2%,-18.8% (active),104%,18%,103%
C=C1CC[C@@H]2[C@](C)(COC(C)=O)[C@H](OC(C)=O)CC[C@@]2(C)[C@@H]1C/C=C1/C(=O)OC[C@H]1OC(C)=O,80.9%,23.6%,101%,75.7%,98%,71.9%,-41.6% (active),85.8%,-10.9% (active),22%
CC[C@H](CO)Nc1nc(NCc2ccccc2)c2ncn(C(C)C)c2n1,63.5%,76%,61.3%,48.2%,47.8%,65.4%,48.8%,56%,57.6%,47.1%
COc1cc2ncnc(Oc3cccc(NC(=O)Nc4cc(C(C)(C)C(F)(F)F)on4)c3)c2cc1OC,19.4%,23.9%,1.62% (active),37.1%,34.3%,-3.15% (active),0.301% (active),33.4%,39.5%,1.14% (active)
CCCNC(=O)c1cn2ncnc(Nc3cc(C(=O)NC4CC4)ccc3C)c2c1C,24.6%,42.1%,47.5%,81.1%,66.8%,74.6%,79.1%,63.3%,99%,88.9%
C=CC(=O)N1CCC(Oc2cc3c(Nc4ccc(Cl)c(Cl)c4F)ncnc3cc2OC)CC1,23.2%,34.9%,12.2%,18.4%,39.3%,-29.7% (active),-49.3% (active),15.7%,23.2%,15%
CC12O[C@H](C[C@@H](OC(=O)CCC(=O)O)[C@H]1O)n1c3ccccc3c3c4c(c5c6ccccc6n2c5c31)C(=O)NC4=O,12.3%,9.15% (active),34.3%,13.5%,20.2%,7.85% (active),21%,13.8%,36.8%,-16.4% (active)
CC/C(=C(\c1ccc(OCCN2CCCCCCC2)cc1)c1ccc(OC(=O)C2CCCCC2)cc1)c1ccc(Cl)cc1,99.4%,100%,80.9%,102%,106%,90.3%,89.4%,104%,104%,123%
CC#CC(=O)N1CCC[C@H]1c1nc(-c2ccc(C(=O)Nc3ccccn3)cc2)c2c(N)nccn12,96.4%,80.2%,76.6%,68.9%,90.4%,76.9%,37.1%,48.6%,92.3%,81.6%
CC(=O)C1=C(C)NC(SCc2nnc(-c3ccc(C)cc3)o2)=NC1c1ccc(F)cc1 (stereo unspecified),95.2%,89.6%,92.8%,95.2%,106%,96.4%,85.9%,91.2%,84.6%,115%
Nc1c(Cl)cccc1[N+](=O)[O-],106%,101%,110%,98.8%,104%,96.6%,118%,101%,109%,114%
CC(C)n1c(NCCc2ccc(O)c(O)c2)nc2c1c(=O)n(C)c(=O)n2C,87.2%,90.1%,95.1%,103%,100%,83.7%,85.2%,92.8%,90.4%,103%
O=C(Nc1cccc([N+](=O)[O-])c1)c1ccc(Cl)c(Cl)c1,59.3%,43.3%,69.7%,7.13% (active),77.6%,51.6%,60%,68.3%,67.4%,89.7%
CCN(CC)CCNc1ccc(N=Nc2cnc3ccccc3c2)c2ccccc12,-92.6% (active),-73.6% (active),10.8%,-84.6% (active),-78.8% (active),-82.4% (active),-87.2% (active),-97.9% (active),-87.9% (active),-82.2% (active)
COc1cc2c(cc1O)c(=O)n(CCN(C)C)c1c3cc4c(cc3ncc21)OCO4,-19.1% (active),-48.7% (active),-5.9% (active),-4.35% (active),-14.8% (active),-16.6% (active),-37% (active),-56% (active),-54.5% (active),45.9%
N#Cc1c(C(F)(F)F)cc(Nc2ccc3nc(NCCN4CCCC4)oc3c2)n2c1nc1ccccc12,81%,82.8%,87.4%,75%,99.4%,51.2%,58.2%,56.7%,26.1%,38.7%
COc1cc2c(Nc3ccc(Br)cc3F)ncnc2cc1OCC1CCN(C)CC1,52.5%,57.5%,6.72% (active),19.5%,39.9%,-12.9% (active),-31.3% (active),22.9%,15.3%,-13.9% (active)
Cc1ccc(-n2nc(C(C)(C)C)cc2NC(=O)NCc2cc(F)ccc2Oc2ccc3c(cnn3CCO)c2)cc1,20.8%,21.1%,21.6%,26.1%,25.8%,19.5%,4.27% (active),19.4%,29.1%,-13% (active)

Structure (SMILES),growth (NCI-H23 lung),growth (NCI-H226 lung),growth (NCI-H322M lung),growth (HOP-62 NSCLC),growth (NCI-H460 lung),growth (HOP-92 NSCLC),growth (NCI-H522 lung),growth (A549/ATCC NSCLC),growth (786-0 renal),growth (COLO 205 colon)
O=C(O)c1ccc(Nc2ncc3c(n2)-c2ccc(Cl)cc2C(c2c(F)cccc2F)=NC3)cc1,64.9%,51.7%,89%,37.7%,39.5%,54.4%,29.9%,30%,63%,2.8% (active)
COc1ccc(-c2cc3c(C)nc(N)nc3n(C3CCC(OCCO)CC3)c2=O)cn1 (stereo unspecified),15%,-0.55% (active),-36.4% (active),-21.9% (active),6.78% (active),-32.2% (active),-1.92% (active),-38.4% (active),-24.1% (active),-61.1% (active)
CN1CC[C@@H](c2c(O)cc(O)c3c(=O)cc(-c4ccccc4Cl)oc23)[C@@H]1CO,-26.5% (active),7.7% (active),-1.67% (active),-21.2% (active),4.14% (active),-2.24% (active),-13.8% (active),4.56% (active),4.31% (active),-64.5% (active)
N#CCNC(=O)c1ccc(-c2ccnc(Nc3ccc(N4CCOCC4)cc3)n2)cc1,29.6%,-3.52% (active),,4.27% (active),6.81% (active),46.9%,4.57% (active),13.4%,4.83% (active),2.5% (active)
COC(=O)[C@@H](OC)[C@@H]1Cc2cc3cc(OC4CC(OC5CC(O)C(O)C(C)O5)C(O)C(C)O4)c(C)c(O)c3c(O)c2C(=O)[C@H]1OC1CC(OC2CC(OC3CC(C)(O)C(O)C(C)O3)C(O)C(C)O2)C(O)C(C)O1 (stereo partly specified),-47.3% (active),-41.9% (active),,6.33% (active),4.95% (active),-15.6% (active),-30.3% (active),8.71% (active),9.07% (active),-37.2% (active)
CC(C)[C@@H](C)/C=C/[C@@H](C)[C@H]1CCC2=C3C=CC4=CC(=O)CC[C@]4(C)[C@H]3CC[C@@]21C,96%,93.2%,,104%,107%,86.6%,67.2%,77.4%,101%,105%
CC1(C=O)NC(=O)NC1=O (stereo unspecified),105%,92.8%,,68.4%,108%,96.4%,77.1%,55.7%,104%,100%
O=C1C=CC2(NN=C(c3ccccc3)N2c2cccc(Cl)c2)c2cccc(O)c21 (stereo unspecified),26.3%,,95.1%,37.9%,85.1%,110%,51.3%,33.2%,107%,
CC1(O)CCC(Nc2cc(-c3ccc(C(F)(F)F)cc3)c(C#N)c3nc4ccccc4n23)CC1 (stereo unspecified),81.9%,71%,,64.7%,68.7%,52.5%,63.2%,56%,70.7%,61%
C=C1[C@@H](O)C[C@H]2C(C)(C)C[C@H](Cl)C[C@]2(C)[C@H]1C[C@H](O)[C@H]1CC(=O)NC1=O,-36.2% (active),-25.8% (active),,-38.4% (active),-11.5% (active),-13.5% (active),-36.8% (active),-14.1% (active),-33.2% (active),-62.5% (active)
COC(=O)CC[C@@H](C)[C@H]1CC[C@H]2C3CC[C@@H]4C[C@@H]5CC[C@]4(C)[C@@]3(O5)[C@H](Br)[C@@H](Br)[C@]12C (stereo partly specified),81.1%,87.1%,,85.8%,107%,93.4%,58%,68.6%,92.5%,101%
COc1cnc2c(c1)C(=O)c1c-2n(CCCN2CCC(N)CC2)c(=O)c2cc([N+](=O)[O-])ccc12,38.4%,35.7%,,30.6%,11.2%,67.1%,42.2%,23%,36.2%,58.2%
COC(=O)N[C@@H](C)CNc1nccc(-c2cn(C(C)C)nc2-c2cc(Cl)cc(NS(C)(=O)=O)c2F)n1,59.2%,94.9%,,72.7%,91.2%,49.7%,44.2%,53.4%,48.6%,4.94% (active)
CN(C[C@@H]1COCCO1)S(=O)(=O)Nc1ccc2ccc3ncc(-c4cnn(C)c4)cc3c(=O)c2c1,30.6%,40.9%,,36.4%,35%,16.9%,11.2%,48.1%,41.3%,49.3%
O=C(Nc1cn[nH]c1-c1nc2ccc(CN3CCOCC3)cc2[nH]1)NC1CC1,23.5%,6.37% (active),,-9.72% (active),34.4%,-2.75% (active),11.5%,48.6%,13.6%,-39% (active)
Cc1[nH]n(C(N)=S)c(=O)c1N=Nc1ccc(S(=O)(=O)Nc2ccncn2)cc1,102%,93.4%,,103%,100%,16.4%,99.7%,101%,103%,112%
Cc1cc(C)n(CC(=O)Nc2ccc(-c3nc4ccccc4s3)cc2)n1,93.8%,100%,,105%,102%,97.7%,103%,94.7%,106%,112%
COc1ccc(Nc2ncccc2NC(=O)c2cn(Cc3cccc(Oc4ccccc4)c3)nn2)cc1,91.8%,93.8%,,106%,96.5%,99.6%,77.8%,80.2%,102%,102%
O=c1[nH]c(N2CCOCC2)nc2scc(-c3ccccc3)c12,87.2%,97.2%,,91.3%,110%,79.7%,77%,86.8%,95.2%,101%
C1=C\COCc2cc(ccc2OCCN2CCCC2)Nc2nccc(n2)-c2cccc(c2)COC/1,-17.3% (active),-64.9% (active),,-18.1% (active),-34.5% (active),-0.764% (active),-58.1% (active),-17.3% (active),1.51% (active),-82% (active)
CC(=O)OCCC/C(=C\c1ccc2ccccc2c1)[N+](=O)[O-],-42.3% (active),-23% (active),,-27.5% (active),64.3%,-90.5% (active),-80.3% (active),-72.3% (active),-93.4% (active),-77.9% (active)

# Reference: PubChem BioAssay (NCI)
